Assay results: ChEMBL document CHEMBL1961873, “Compounds: GSK PKIS; Assays: Nanosyn kinase panel” (2012)

tested on: Proto-oncogene tyrosine-protein kinase receptor Ret (Homo sapiens), P07949 [Y791F]; details: at 0.1 µM
Sequence (P07949 whole entry Y791F): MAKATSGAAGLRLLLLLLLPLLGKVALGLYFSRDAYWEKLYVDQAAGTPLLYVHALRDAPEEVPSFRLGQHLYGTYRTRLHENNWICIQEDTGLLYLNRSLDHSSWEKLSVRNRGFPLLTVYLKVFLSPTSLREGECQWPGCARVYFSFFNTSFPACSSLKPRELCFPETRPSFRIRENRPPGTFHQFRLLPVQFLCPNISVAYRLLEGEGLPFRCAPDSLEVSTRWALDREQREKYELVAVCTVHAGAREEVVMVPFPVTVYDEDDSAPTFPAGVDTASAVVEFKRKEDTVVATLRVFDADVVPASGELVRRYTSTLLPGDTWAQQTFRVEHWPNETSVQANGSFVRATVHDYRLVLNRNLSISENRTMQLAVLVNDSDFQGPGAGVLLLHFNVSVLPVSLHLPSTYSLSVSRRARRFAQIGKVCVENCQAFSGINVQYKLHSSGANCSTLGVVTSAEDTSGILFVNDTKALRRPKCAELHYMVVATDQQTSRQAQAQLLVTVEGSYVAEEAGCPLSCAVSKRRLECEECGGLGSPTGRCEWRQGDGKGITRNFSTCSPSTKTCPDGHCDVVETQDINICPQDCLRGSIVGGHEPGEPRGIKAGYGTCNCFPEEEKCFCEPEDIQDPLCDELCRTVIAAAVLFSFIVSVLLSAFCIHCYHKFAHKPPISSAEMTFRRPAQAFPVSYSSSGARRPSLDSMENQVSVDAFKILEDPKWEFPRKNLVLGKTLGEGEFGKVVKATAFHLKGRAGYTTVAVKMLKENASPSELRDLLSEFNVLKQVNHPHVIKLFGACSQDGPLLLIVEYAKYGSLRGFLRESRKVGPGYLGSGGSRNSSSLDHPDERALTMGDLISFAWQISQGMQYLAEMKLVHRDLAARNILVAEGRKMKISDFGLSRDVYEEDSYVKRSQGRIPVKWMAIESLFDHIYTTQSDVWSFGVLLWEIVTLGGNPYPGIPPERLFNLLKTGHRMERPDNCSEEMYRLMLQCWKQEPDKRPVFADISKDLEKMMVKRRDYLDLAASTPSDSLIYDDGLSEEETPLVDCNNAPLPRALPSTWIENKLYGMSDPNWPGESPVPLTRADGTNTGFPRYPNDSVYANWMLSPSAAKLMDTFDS

Row | Structure (SMILES) | inhibition [%]
1 | Cc1cc(O)cc(C)c1/C=C/c1cncc(-c2nn[nH]n2)c1 | 3.32
2 | Nc1nc(-c2ccc3c(c2)C(=Cc2cc(Br)c(O)c(Br)c2)C(=O)N3)cs1 | 3.97
3 | COc1cccc(-n2ncc3c(N/N=C/c4cccc(F)c4)ncnc32)c1 | 4.94
4 | COC(=O)Nc1nc2cc(Oc3ccc(NC(=O)Nc4cccc(C(=O)O)c4)cc3)ccc2[nH]1 | 1.53
5 | Cc1nn(C)c2cc(N(C)c3ccnc(Nc4cccc(S(N)(=O)=O)c4)n3)ccc12 | 12.6
6 | COc1cc2ncn(-c3cc(OCc4ccccc4Cl)c(C(N)=O)s3)c2cc1OC | 20.7
7 | CC(=O)Nc1cccc(C#Cc2cncnc2Nc2ccc(OCc3cccc(F)c3)c(Cl)c2)n1 | 0.37
8 | COc1ccc(COc2ccc(Cc3cnc(N)nc3N)cc2OC)cc1 | 12.4
9 | Nc1nc(-c2ccccn2)c(-c2ccc3ncccc3n2)s1 | 2.3
10 | CC1=C(C(=O)Nc2ccc3[nH]ncc3c2)C(c2ccc3ccccc3c2)CC(=O)N1 (centres undefined) | 20.1
11 | COc1ccc(-c2coc3ncnc(N)c23)cc1 | 10.4
12 | CS(=O)(=O)CCNCc1nc(-c2ccc3ncnc(Nc4ccc(F)c(Cl)c4)c3c2)cs1 | 7.75
13 | O=C1Nc2ccc(C(=O)c3ccco3)cc2C1=Cc1cc(Cl)c(O)c(Cl)c1 | 16
14 | COc1cc2ncn(-c3cc(O[C@H](C)c4ccccc4Cl)c(C(N)=O)s3)c2cc1OC | 20.7
15 | CS(=O)(=O)CCN(CC#N)Cc1ccc(-c2ccc3ncnc(Nc4ccc(OCc5cccc(F)c5)c(Cl)c4)c3c2)o1 | 2.36
16 | CC(C)=Cc1cccc2c1/C(=N/Nc1ccc(S(N)(=O)=O)cc1)C(=O)N2 | 6.44
17 | CCn1c(-c2nonc2N)nc2c(C#CC(C)(C)O)nc(OC[C@@H](N)c3ccccc3)cc21 | 10.7

tested on: Proto-oncogene tyrosine-protein kinase receptor Ret (Homo sapiens), P07949 [Y791F]; details: at 1 µM

Row | Structure (SMILES) | inhibition [%]
18 | Nc1ncnc2occ(-c3ccc(NC(=O)Nc4cc(C(F)(F)F)cc(C(F)(F)F)c4)cc3)c12 | 75.6
19 | CCn1c(-c2nonc2N)nc2c(N3CCCC3)nccc21 | 2.26
20 | CCn1c(-c2nonc2N)nc2cnc(Oc3cccc(NC(=O)c4ccc(OCCN5CCOCC5)cc4)c3)cc21 | 7.86
21 | Cc1cccc(-c2n[nH]cc2-c2ccc3ncccc3n2)n1 | 18.7
22 | CC1=C(C(=O)Nc2ccc3[nH]ncc3c2)C(c2ccc(F)cc2)NC(=O)N1 (centres undefined) | 42.4
23 | CCCN1CCC=C(c2ccc(Nc3nc(Nc4ccccc4C(N)=O)c4cc[nH]c4n3)c(C)c2)C1 | 25.8
24 | CS(=O)(=O)Nc1ccc(N/C=C2\C(=O)Nc3ccccc32)cc1 | 50
25 | CCN1CCC(CC(=O)Nc2n[nH]c3nc(-c4cccs4)c(Br)cc23)CC1 | -0.99
26 | CS(=O)(=O)CCNCc1ccc(-c2ccc3ncnc(Nc4ccc(OCc5cccc(F)c5)c(C(F)(F)F)c4)c3c2)o1 | 3.86
27 | COc1ccc(-c2nn3ncccc3c2-c2ccnc(Nc3ccc(Cl)c(C(F)(F)F)c3)n2)cc1 | 13.3
28 | c1cnn2ncc(-c3ccnc(Nc4ccc5c(c4)OCCO5)n3)c2c1 | 26.2
29 | CCn1c(-c2nonc2N)nc2cncc(C(=O)N3CC[C@H](N)C3)c21 | 13.9
30 | NCc1ccc(-c2nc(-c3ccc(Cl)c(O)c3)c(-c3ccncc3)[nH]2)cc1 | 76.3
31 | COc1cc2ncn(-c3cc(OCc4ccccc4C(F)(F)F)c(C(N)=O)s3)c2cc1OC | 50.6
32 | COc1ccc(-c2ccncc2)cc1C(N)=O | 6.78
33 | Cc1cc(O)cc(C)c1/C=C/c1cncc(-c2nn[nH]n2)c1 | 14.4

Row | Structure (SMILES) | inhibition [%]
34 | Nc1nc(-c2ccc3c(c2)C(=Cc2cc(Br)c(O)c(Br)c2)C(=O)N3)cs1 | 7.25
35 | COc1cccc(-n2ncc3c(N/N=C/c4cccc(F)c4)ncnc32)c1 | 19.5
36 | COC(=O)Nc1nc2cc(Oc3ccc(NC(=O)Nc4cccc(C(=O)O)c4)cc3)ccc2[nH]1 | 26.3
37 | Cc1nn(C)c2cc(N(C)c3ccnc(Nc4cccc(S(N)(=O)=O)c4)n3)ccc12 | 46.8
38 | COc1cc2ncn(-c3cc(OCc4ccccc4Cl)c(C(N)=O)s3)c2cc1OC | 60.2
39 | CC(=O)Nc1cccc(C#Cc2cncnc2Nc2ccc(OCc3cccc(F)c3)c(Cl)c2)n1 | 13.9
40 | COc1ccc(COc2ccc(Cc3cnc(N)nc3N)cc2OC)cc1 | 4.28
41 | Nc1nc(-c2ccccn2)c(-c2ccc3ncccc3n2)s1 | 10.2
42 | CC1=C(C(=O)Nc2ccc3[nH]ncc3c2)C(c2ccc3ccccc3c2)CC(=O)N1 (centres undefined) | 60.5
43 | COc1ccc(-c2coc3ncnc(N)c23)cc1 | 11
44 | CS(=O)(=O)CCNCc1nc(-c2ccc3ncnc(Nc4ccc(F)c(Cl)c4)c3c2)cs1 | 31
45 | O=C1Nc2ccc(C(=O)c3ccco3)cc2C1=Cc1cc(Cl)c(O)c(Cl)c1 | 54.8
46 | COc1cc2ncn(-c3cc(O[C@H](C)c4ccccc4Cl)c(C(N)=O)s3)c2cc1OC | 63.8
47 | CS(=O)(=O)CCN(CC#N)Cc1ccc(-c2ccc3ncnc(Nc4ccc(OCc5cccc(F)c5)c(Cl)c4)c3c2)o1 | 3.1
48 | CC(C)=Cc1cccc2c1/C(=N/Nc1ccc(S(N)(=O)=O)cc1)C(=O)N2 | 50.3
49 | CCn1c(-c2nonc2N)nc2c(C#CC(C)(C)O)nc(OC[C@@H](N)c3ccccc3)cc21 | 47.4
